# Test results as given in the supplement of paper PMC10037445.
# Whole data set: some 2,900 compounds, median “NF-kB SEAP reporter activity, fold change vs agonist alone” near 0.99, cut for the highest 2% near 2.6. This is one part of a sample in which the highest values are shown more often than they occur.
# Assays:
# [1] = tested on: RAW-Dual; assay: NF-kB SEAP reporter activity, fold change vs agonist alone; cytotoxicity flag (confluency mask): cytotoxic (confluency <70% of control); higher = enhanced NF-kB activity
# Outline: (§1)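 RAW-Dual macrophages (50,000 cells/well in DMEM, 384-well plates) received 50 nL of library stock by pin tool, then a PRR agonist 1 h later, and were kept at 37 °C, 5% CO2. After 20 hours, supernatant was read for IRF by QuantiLuc luminescence and for NF-κB by QuantiBlue absorbance at 620 nm. Reporter activity is fold change over agonist-alone wells. Cytotoxic wells had IncuCyte confluency below 70% of agonist controls in both mask sets.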
# [2] = tested on: RAW-Dual; assay: NF-kB SEAP reporter activity, fold change vs agonist alone; cytotoxicity flag (confluency mask): not cytotoxic; higher = enhanced NF-kB activity
# Outline: as §1
# [3] = tested on: RAW-Dual; assay: NF-kB SEAP reporter activity, fold change vs agonist alone; higher = enhanced NF-kB activity
# Outline: as §1
# [4] = agonist: ODN 1826 (TLR9) 0.5 ug/mL
# [5] = agonist: Pam2CSK4 (TLR2/6) 0.1 ug/mL
# [6] = agonist: Pam3CSK4 (TLR2/1) 0.1 ug/mL
# [7] = library stock concentration (final ~1000-fold dilution): 10 mM, cytotoxicity flag (confluency mask): not cytotoxic, agonist: MPLA (TLR4) […]
# [8] = library stock concentration (final ~1000-fold dilution): 10 mM, cytotoxicity flag (confluency mask): cytotoxic (confluency <70% of control), agonist: Imiquimod (TLR7) […]
# [9] = library stock concentration (final ~1000-fold dilution): 10 mM, cytotoxicity flag (confluency mask): cytotoxic (confluency <70% of control), agonist: MPLA (TLR4) […]
# [10] = library stock concentration (final ~1000-fold dilution): 10 mM, cytotoxicity flag (confluency mask): not cytotoxic, agonist: Imiquimod (TLR7) […]
smiles,measurement,setting,value
CC(C)(C)c1nc(-c2ccc(NC(=O)Nc3cccc(C(F)(F)F)c3)c3ccccc23)c2c(N)nccn12 (library stock concentration (final ~1000-fold dilution): 10 mM),NF-kB SEAP reporter activity,[1]; agonist: LPS (TLR4) 0.1 ug/mL,0.488
same,NF-kB SEAP reporter activity,[1]; [4],0.163
same,NF-kB SEAP reporter activity,[1]; [5],0.0888
same,NF-kB SEAP reporter activity,[1]; [6],0.136
CNC(=O)c1cc(Oc2ccc(NC(=O)Nc3ccc(Cl)c(C(F)(F)F)c3)c(F)c2)ccn1.O (library stock concentration (final ~1000-fold dilution): 10 mM),NF-kB SEAP reporter activity,[2]; agonist: LPS (TLR4) 0.1 ug/mL,0.727
same,NF-kB SEAP reporter activity,[2]; [4],0.502
same,NF-kB SEAP reporter activity,[2]; [5],0.166
same,NF-kB SEAP reporter activity,[2]; [6],0.205
CNC(=O)c1cc(Oc2ccc(NC(=O)Nc3ccc(Cl)c(C(F)(F)F)c3)c(F)c2)ccn1.O,NF-kB SEAP reporter activity,[3]; [7],1.58
CCS(=O)(=O)Nc1ccc2c(c1)/C(=C(/Nc1ccc(CN3CCCCC3)cc1)c1ccccc1)C(=O)N2 (library stock concentration (final ~1000-fold dilution): 10 mM),NF-kB SEAP reporter activity,[1]; agonist: LPS (TLR4) 0.1 ug/mL,0.196
same,NF-kB SEAP reporter activity,[1]; [4],0.197
same,NF-kB SEAP reporter activity,[1]; [5],0.0873
same,NF-kB SEAP reporter activity,[1]; [6],0.163
CCS(=O)(=O)Nc1ccc2c(c1)/C(=C(/Nc1ccc(CN3CCCCC3)cc1)c1ccccc1)C(=O)N2,NF-kB SEAP reporter activity,[3]; [8],0.214
same,NF-kB SEAP reporter activity,[3]; [9],0.227
Cc1[nH]c(C=C2C(=O)Nc3ccc(F)cc32)c(C)c1C(=O)NCCN1CCCC1 (library stock concentration (final ~1000-fold dilution): 2 mM),NF-kB SEAP reporter activity,[2]; agonist: LPS (TLR4) 0.1 ug/mL,1.04
same,NF-kB SEAP reporter activity,[2]; [4],0.183
same,NF-kB SEAP reporter activity,[2]; [5],0.266
same,NF-kB SEAP reporter activity,[2]; [6],0.414
COc1ccc2[nH]cc(C=C3C(=O)Nc4ccc(NC(=O)CCN5CCCCC5)cc43)c2c1 (library stock concentration (final ~1000-fold dilution): 10 mM),NF-kB SEAP reporter activity,[1]; agonist: LPS (TLR4) 0.1 ug/mL,4.16
same,NF-kB SEAP reporter activity,[1]; [4],0.42
same,NF-kB SEAP reporter activity,[1]; [5],1.36
same,NF-kB SEAP reporter activity,[1]; [6],2.01
Cc1[nH]c(C=C2C(=O)Nc3ccc(F)cc32)c(C)c1C(=O)NCCN1CCCC1,NF-kB SEAP reporter activity,"[3]; library stock concentration (final ~1000-fold dilution): 2 mM, cytotoxicity flag (confluency mask): not cytotoxic, agonist: MPLA (TLR4) […]",0.63
COc1ccc2[nH]cc(C=C3C(=O)Nc4ccc(NC(=O)CCN5CCCCC5)cc43)c2c1,NF-kB SEAP reporter activity,[3]; [8],1.4
same,NF-kB SEAP reporter activity,[3]; [9],2
CO[C@H](c1c(NC(=O)Nc2cnc(-n3nccn3)c(Cl)c2)cnc2cc(Cl)nn12)[C@@H](C)OC (library stock concentration (final ~1000-fold dilution): 10 mM),NF-kB SEAP reporter activity,[2]; agonist: LPS (TLR4) 0.1 ug/mL,1.37
same,NF-kB SEAP reporter activity,[2]; [4],0.862
same,NF-kB SEAP reporter activity,[2]; [5],0.76
same,NF-kB SEAP reporter activity,[2]; [6],0.777
CO[C@H](c1c(NC(=O)Nc2cnc(-n3nccn3)c(Cl)c2)cnc2cc(Cl)nn12)[C@@H](C)OC,NF-kB SEAP reporter activity,[3]; [10],0.986
same,NF-kB SEAP reporter activity,[3]; [7],0.994
C=Cc1c(C)c2cc3nc(cc4[nH]c(cc5nc(cc1[nH]2)C(C)=C5CCC(=O)O)c(CCC(=O)OC)c4C)C1(C)C3=CC=C(C(=O)OC)C1C(=O)OC (centres undefined),NF-kB SEAP reporter activity,[3]; [8],0.297
same,NF-kB SEAP reporter activity,[3]; [9],0.349
C=Cc1c(C)c2cc3nc(cc4[nH]c(cc5nc(cc1[nH]2)C(C)=C5CCC(=O)O)c(CCC(=O)OC)c4C)C1(C)C3=CC=C(C(=O)OC)C1C(=O)OC (centres undefined) (library stock concentration (final ~1000-fold dilution): 10 mM),NF-kB SEAP reporter activity,[1]; agonist: LPS (TLR4) 0.1 ug/mL,0.243
same,NF-kB SEAP reporter activity,[1]; [4],0.233
same,NF-kB SEAP reporter activity,[1]; [5],0.193
same,NF-kB SEAP reporter activity,[1]; [6],0.191
CNC(=O)c1cccc(-c2ccc3c(N4CCOCC4C)nc(N4CCOCC4C)nc3n2)c1 (centres undefined) (library stock concentration (final ~1000-fold dilution): 10 mM),NF-kB SEAP reporter activity,[2]; agonist: LPS (TLR4) 0.1 ug/mL,1.11
same,NF-kB SEAP reporter activity,[2]; [4],0.489
same,NF-kB SEAP reporter activity,[2]; [5],0.376
same,NF-kB SEAP reporter activity,[2]; [6],0.57
CNC(=O)c1cccc(-c2ccc3c(N4CCOCC4C)nc(N4CCOCC4C)nc3n2)c1 (centres undefined),NF-kB SEAP reporter activity,[3]; [10],1.13
same,NF-kB SEAP reporter activity,[3]; [7],1.22
Oc1c(Cl)cc(Cl)cc1Sc1cc(Cl)cc(Cl)c1O,NF-kB SEAP reporter activity,[3]; [8],1.81
same,NF-kB SEAP reporter activity,[3]; [9],1.6
Oc1c(Cl)cc(Cl)cc1Sc1cc(Cl)cc(Cl)c1O (library stock concentration (final ~1000-fold dilution): 10 mM),NF-kB SEAP reporter activity,[1]; agonist: LPS (TLR4) 0.1 ug/mL,3.19
same,NF-kB SEAP reporter activity,[1]; [4],1.08
same,NF-kB SEAP reporter activity,[1]; [5],0.362
same,NF-kB SEAP reporter activity,[1]; [6],0.801
CCC1(O)C(=O)OCc2c1cc1n(c2=O)Cc2cc3c(CN(C)C)c(O)ccc3nc2-1 (centres undefined) (library stock concentration (final ~1000-fold dilution): 10 mM),NF-kB SEAP reporter activity,[2]; agonist: LPS (TLR4) 0.1 ug/mL,2.01
same,NF-kB SEAP reporter activity,[2]; [4],1.59
same,NF-kB SEAP reporter activity,[2]; [5],0.849
same,NF-kB SEAP reporter activity,[2]; [6],1.27
CCC1(O)C(=O)OCc2c1cc1n(c2=O)Cc2cc3c(CN(C)C)c(O)ccc3nc2-1.Cl (centres undefined),NF-kB SEAP reporter activity,[3]; [8],2.3
same,NF-kB SEAP reporter activity,[3]; [9],2.16
CCC1(O)C(=O)OCc2c1cc1n(c2=O)Cc2cc3cc(O)ccc3nc2-1 (centres undefined) (library stock concentration (final ~1000-fold dilution): 10 mM),NF-kB SEAP reporter activity,[2]; agonist: LPS (TLR4) 0.1 ug/mL,1.08
same,NF-kB SEAP reporter activity,[2]; [4],0.937
same,NF-kB SEAP reporter activity,[2]; [5],1.07
same,NF-kB SEAP reporter activity,[2]; [6],1.14
same,NF-kB SEAP reporter activity,[1]; agonist: LPS (TLR4) 0.1 ug/mL,1.9
same,NF-kB SEAP reporter activity,[1]; [4],2.17
same,NF-kB SEAP reporter activity,[1]; [5],1.03
same,NF-kB SEAP reporter activity,[1]; [6],1.5
CCC1(O)C(=O)OCc2c1cc1n(c2=O)Cc2cc3c(CN(C)C)c(O)ccc3nc2-1.Cl (centres undefined) (library stock concentration (final ~1000-fold dilution): 10 mM),NF-kB SEAP reporter activity,[1]; agonist: LPS (TLR4) 0.1 ug/mL,2.73
same,NF-kB SEAP reporter activity,[1]; [4],2.71
same,NF-kB SEAP reporter activity,[1]; [5],0.868
same,NF-kB SEAP reporter activity,[1]; [6],1.35
CCC1(O)C(=O)OCc2c1cc1n(c2=O)Cc2cc3c(CN(C)C)c(O)ccc3nc2-1 (centres undefined),NF-kB SEAP reporter activity,[3]; [10],1.46
same,NF-kB SEAP reporter activity,[3]; [7],1.93
CCC1(O)C(=O)OCc2c1cc1n(c2=O)Cc2cc3cc(O)ccc3nc2-1 (centres undefined),NF-kB SEAP reporter activity,[3]; [8],2.34
same,NF-kB SEAP reporter activity,[3]; [9],2
same,NF-kB SEAP reporter activity,[3]; [10],0.896
same,NF-kB SEAP reporter activity,[3]; [7],0.856
